In PubChem BioAssay (Tox21):
Results filed as inconclusive are left out. Activity calls are given as the source filed them. Unless noted, the call rests on the fitted dose curve; in most records, active means well fitted curve in the direction sought with a large enough effect in the repeat runs; inconclusive means weak or mixed curves; inactive means no such curve, though single readings can be large; an effect the other way counts as inactive or inconclusive.

Legend:
[1] = qHTS assay to identify small molecule agonists of H2AX (AID 1224845; active means well fitted activation curve with a large enough effect in the signal ratio in the repeat runs, not every such curve was filed as active; the % refers to the signal ratio)
Method in brief: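 Wild-type CHO-K1 cells, plated overnight, exposed 3hr at 37C to 15 concentrations (0.76% DMSO final). Lysed, then HTRF anti-pH2AX (S139) cryptate and anti-H2AX-d2 antibodies, 24 hr room temperature; 665/620 nm emission read.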

[2] = qHTS assay to identify small molecule agonists of the hypoxia (HIF-1) signaling pathway (AID 1224846; active means well fitted activation curve with a large enough effect in the signal ratio in the repeat runs, not every such curve was filed as active; the % refers to the signal ratio)
Method in brief: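 Beta-lactamase FRET read-out (CCF4-AM substrate) from ME-180 cells carrying an HRE-driven bla reporter, after 17 hrs compound exposure at 37C/5% CO2. Cells were seeded at 2,000 per well in 0.5% dialyzed FBS medium and preincubated 5 hrs.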

[3] = qHTS assay to identify small molecule agonists of H2AX - cell viability counter screen (AID 1224847; calls by dose curve; further: top concentration of the series differs between compounds; nearly all actives have a fitted effect of over 30% in size)
Method in brief: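 CHO-K1 cells plated overnight at 37C, then exposed 3 h at 37C to compounds at 15 concentrations (0.76% DMSO final). Viability by CellTiter-Glo luminescence after 30 min at room temperature.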

[4] = qHTS RealTime-Glo MT Cell Viability Assay in HepG2 cells - 24 hour (AID 1224867); further: nearly all actives have a fitted effect of over 50% in size
Method in brief: (§1)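 Tox21 10K library screened in qHTS format on HepG2 cells carrying RealTime-Glo reagents. Compounds were added after a 5 h preincubation, and the luminescent signal from continuous culture was measured repeatedly during 40 h treatment.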

[5] = qHTS RealTime-Glo MT Cell Viability Assay in HEK293 cells - 32 hour (AID 1224868); further: top concentration of the series differs between compounds; nearly all actives have a fitted effect of over 50% in size
Method in brief: (§2)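 Luminescence generated by NanoLuc from substrate produced by living HEK293 cells served as the viability signal. Each value reflects the reading at its stated time point during continuous 40 h compound exposure at 37 C.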

[6] = A CellTox Green Cytotoxicity Assay to monitor cytotoxicity in HEK293 cells - 0 hour (AID 1224869); further: nearly all actives have a fitted effect of over 50% in size
Method in brief: (§3)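 Read-out: fluorescence of a cell-impermeant cyanine dye staining DNA of dead cells, proportional to cytotoxicity. HEK293, 600 cells/well with reagent, compound (23 nL DMSO) added after 5 h; reads at 0, 8, 16, 24, 32, 40 h.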

[7] = qHTS RealTime-Glo MT Cell Viability Assay in HepG2 cells - 40 hour (AID 1224870); further: nearly all actives have a fitted effect of over 50% in size
Method in brief: (§4)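 HepG2 cells (600/well) mixed with RealTime-Glo MT reagent, settled 5 h at 37 C/5% CO2 before compound addition. Nonlytic NanoLuc luminescence from viable-cell prosubstrate reduction read repeatedly during 40 h treatment at 37 C.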

[8] = A CellTox Green Cytotoxicity Assay to monitor cytotoxicity in HEK293 cells - 40 hour (AID 1224871); further: nearly all actives have a fitted effect of over 45% in size
Method in brief: as §3

[9] = qHTS RealTime-Glo MT Cell Viability Assay in HEK293 cells - 16 hour (AID 1224872)
Method in brief: as §2

[10] = qHTS RealTime-Glo MT Cell Viability Assay in HepG2 cells - 8 hour (AID 1224873); further: nearly all actives have a fitted effect of over 55% in size
Method in brief: as §4

[11] = qHTS RealTime-Glo MT Cell Viability Assay in HEK293 cells - 40 hour (AID 1224874); details: RealTime-Glo luminescence; max response: stronger effect = lower value; further: nearly all actives have a fitted effect of over 50% in size
Method in brief: (§5)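 Luminescence readout at each listed time point; HEK293, 600 cells/well, RealTime-Glo MT reagent added with cells; compounds pinned (23 nL in DMSO) after 5 h at 37 C; continuous culture at 37 C.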

[12] = A CellTox Green Cytotoxicity Assay to monitor cytotoxicity in HEK293 cells - 24 hour (AID 1224875); further: nearly all actives have a fitted effect of over 45% in size
Method in brief: as §3

[13] = A CellTox Green Cytotoxicity Assay to monitor cytotoxicity in HepG2 cells - 16 hour (AID 1224876); further: nearly all actives have a fitted effect of over 45% in size; further: potency means the concentration at half of the fitted maximal effect
Method in brief: (§6)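 HepG2, 600 cells/well premixed w/ CellTox Green; 5 h settle, 37 C/5% CO2; pintool cpd add (DMSO); 37 C, 40 h; fluorescence read at 0, 8, 16, 24, 32, 40 h.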

[14] = A CellTox Green Cytotoxicity Assay to monitor cytotoxicity in HepG2 cells - 24 hour (AID 1224878); further: nearly all actives have a fitted effect of over 45% in size; further: potency means the concentration at half of the fitted maximal effect
Method in brief: as §6

[15] = A CellTox Green Cytotoxicity Assay to monitor cytotoxicity in HepG2 cells - 40 hour (AID 1224879); further: nearly all actives have a fitted effect of over 40% in size; further: potency means the concentration at half of the fitted maximal effect
Method in brief: as §6

[16] = qHTS RealTime-Glo MT Cell Viability Assay in HEK293 cells - 0 hour (AID 1224880); further: nearly all actives have a fitted effect of over 45% in size; further: potency means the concentration at half of the fitted maximal effect
Method in brief: as §5

[17] = A CellTox Green Cytotoxicity Assay to monitor cytotoxicity in HEK293 cells - 32 hour (AID 1224881); further: nearly all actives have a fitted effect of over 40% in size
Method in brief: as §3

[18] = qHTS assay to identify small molecule agonists of the estrogen related receptor (ERR) signaling pathway from Tox21 library (AID 1224849; calls by dose curve; further: nearly all actives have a fitted effect of over 15% in size); details: ERR reporter cell line, ONE-Glo luciferase, 18 h; at 92.4 µM (top of the series) unless noted
Method in brief: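 Luminescence readout (ONE-Glo, 30 min RT) after 18 h compound exposure at 37 C of NTP-supplied ERR reporter cells; cells were plated 6 h before compound addition by pin tool.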

[19] = qHTS RealTime-Glo MT Cell Viability Assay in HepG2 cells - 32 hour (AID 1224877); further: nearly all actives have a fitted effect of over 55% in size
Method in brief: as §1

[20] = qHTS assay to identify small molecule antagonists of the estrogen related receptor (ERR) signaling pathway from Tox21 library (AID 1224848); further: nearly all actives have a fitted effect of over 50% in size; further: potency means the concentration at half of the fitted maximal effect
Method in brief: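 Compounds dissolved in DMSO are pin-transferred onto ERR reporter cells (2,000 per well) that have settled for 6 h at 37 C. Plates then incubate 18 h at 37 C before ONE-Glo luciferase reagent and a luminescence read 30 min later.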
On the % scale 0 is the no-effect control and ±100 the full control effect.

O=C(NCCO[N+](=O)[O-])c1cccnc1
inactive: Potency [1] | Potency [2] | Potency [3] | Potency [4] | Potency [5] | Potency [6] | Potency [7] | Potency [8] | Potency [9] | Potency [10] | max response [11] 0.0315% | Potency [12] | Potency [13] | Potency [14] | Potency [15] | Potency [16] | Potency [17]

CCCOC(C(=O)OC1CCN(C)CC1)(c1ccccc1)c1ccccc1
inactive: Potency [1] | Potency [2] | Potency [3] | activity change, positive = activation [18] -25.8% [at 42.5 µM] | Potency [4] | Potency [6] | Potency [7] | Potency [10] | Potency [16]
active: Potency [13] 19 µM | Potency [14] 23.9 µM | Potency [15] 23.9 µM

CC/C=C\CCOC(=O)CC
inactive: Potency [1] | Potency [2] | Potency [3] | Potency [4] | Potency [5] | Potency [6] | Potency [7] | Potency [8] | Potency [9] | Potency [10] | max response [11] 0.388% | Potency [12] | Potency [13] | Potency [19] | Potency [14] | Potency [15] | Potency [16] | Potency [17]

Nc1ccccc1S(=O)(=O)c1ccccc1
inactive: Potency [1] | Potency [2] | Potency [3] | activity change, positive = activation [18] -20.8% | Potency [4] | Potency [5] | Potency [6] | Potency [7] | Potency [8] | max response [11] -22.9% | Potency [12] | Potency [13] | Potency [19] | Potency [14] | Potency [15] | Potency [17]

O=C(O)CC(=O)C(=O)O
inactive: Potency [1] | Potency [2] | Potency [3] | Potency [4] | Potency [5] | Potency [6] | Potency [7] | Potency [8] | Potency [9] | Potency [10] | max response [11] -2.18% | Potency [12] | Potency [13] | Potency [19] | Potency [14] | Potency [15] | Potency [17]

C1CCCNCCC1
inactive: Potency [1] | Potency [2] | Potency [3] | Potency [20] | activity change, positive = activation [18] -2.25% | Potency [5] | Potency [6] | Potency [7] | Potency [8] | Potency [9] | Potency [10] | max response [11] -5.84% | Potency [12] | Potency [13] | Potency [19] | Potency [14] | Potency [15] | Potency [16] | Potency [17]

O=C1[C@H]2CCCC[C@H]2C(=O)N1CCCCN1CCN(c2nsc3ccccc23)CC1
active: Potency [20] 26.6 µM
inactive: Potency [1] | Potency [2] | Potency [3] | activity change, positive = activation [18] -38.9% [at 42.5 µM] | Potency [4] | Potency [6] | Potency [7] | Potency [10] | Potency [12] | Potency [13] | Potency [14] | Potency [15] | Potency [16]

C[C@@H]1C[C@H]2O[C@@]3(O[C@@H]2C(C)(C)O)[C@H](O)[C@@]2(C)[C@@H]4CC[C@H]5C(C)(C)[C@@H](O[C@@H]6OC[C@@H](O)[C@H](O)[C@H]6O)CC[C@@]56C[C@@]46CC[C@]2(C)[C@@H]13
inactive: Potency [1] | Potency [2] | Potency [3] | Potency [20] | activity change, positive = activation [18] -12.2% [at 42.5 µM] | Potency [5] | Potency [6] | Potency [7] | Potency [8] | Potency [9] | Potency [10] | max response [11] -15.4% | Potency [12] | Potency [13] | Potency [19] | Potency [14] | Potency [15]

CCOC(=O)Cc1cccc2ccccc12
inactive: Potency [1] | Potency [2] | Potency [3] | Potency [20] | activity change, positive = activation [18] -0.505% | Potency [6] | Potency [7] | Potency [8] | Potency [10] | max response [11] -4.39% | Potency [12] | Potency [16] | Potency [17]
active: Potency [15] 21.9 µM

COCC(C)OC(C)=O (stereo not drawn)
inactive: Potency [1] | Potency [2] | Potency [3] | Potency [4] | Potency [5] | Potency [6] | Potency [7] | Potency [8] | Potency [9] | max response [11] 8.38% | Potency [12] | Potency [13] | Potency [19] | Potency [14] | Potency [15] | Potency [16]

CCC(CC)Nc1ccc(C)c(C)c1
inactive: Potency [1] | Potency [2] | Potency [3] | Potency [4] | Potency [6] | Potency [7] | Potency [8] | Potency [9] | max response [11] 12.5% | Potency [12] | Potency [13] | Potency [19] | Potency [15] | Potency [16] | Potency [17]

CCOC(=O)C(=O)CCc1ccccc1
inactive: Potency [1] | Potency [2] | Potency [3] | Potency [5] | Potency [6] | Potency [7] | Potency [8] | Potency [10] | max response [11] 0.79% | Potency [12] | Potency [13] | Potency [19] | Potency [14] | Potency [15] | Potency [16] | Potency [17]

CNC(=O)CN(CCN(CCN(CC(=O)[O-])CC(=O)NC)CC(=O)[O-])CC(=O)[O-].O.[Gd+3]
inactive: Potency [1] | Potency [2] | Potency [3] | Potency [4] | Potency [6] | Potency [7] | Potency [8] | Potency [9] | Potency [10] | max response [11] 2.96% | Potency [12] | Potency [13] | Potency [15] | Potency [16] | Potency [17]

Nc1ccc(S(=O)(=O)Nc2ccccc2)cc1
inactive: Potency [1] | Potency [2] | Potency [3] | Potency [6] | Potency [7] | Potency [8] | Potency [9] | max response [11] 0.381% | Potency [12] | Potency [13] | Potency [19] | Potency [14] | Potency [15] | Potency [16] | Potency [17]

CCCCc1nc2cccnc2n1Cc1ccc(-c2ccccc2-c2nnn[nH]2)cc1
inactive: Potency [1] | Potency [2] | Potency [3] | Potency [4] | Potency [6] | Potency [7] | Potency [8] | Potency [12] | Potency [19] | Potency [15] | Potency [17]
active: Potency [16] 21.9 µM
